PubChem BioAssay (Tox21)
Results filed as inconclusive are left out. Calls of active or inactive are those of the source. Unless noted, the call rests on the fitted dose curve.

How the values were obtained:
[1] = Nuclear factor erythroid 2-related factor 2/antioxidant responsive element (Nrf2/ARE) small molecule agonists: qHTS cell viability counter screen in human keratinocytes (AID 1919968; active means well fitted curve in the direction sought with a large enough effect in the repeat runs; an effect the other way counts as inactive or inconclusive; further: nearly all actives have a fitted effect of over 55% in size)
In short: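 CellTiter-Fluor fluorescence, read 1 h after reagent, gave viability in the same wells as the ARE-luciferase assay. KeratinoSens cells (1,500/well) had 23 h compound exposure at 37 C/5% CO2 following 5 h plating.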

[2] = Nuclear factor erythroid 2-related factor 2/antioxidant responsive element (Nrf2/ARE) small molecule agonists: luciferase reporter gene qHTS assay in human keratinocytes (AID 1919969); further: nearly all actives have a fitted effect of over 35% in size
[3] = target: Gonadotropin-releasing hormone receptor (Homo sapiens) (UniProt P30968); test: Human gonadotropin-releasing hormone receptor (GnRHR) small molecule agonists, calcium flux assay in GnRHR-HEK293 cells (AID 1920063); further: nearly all actives have a fitted effect of over 35% in size
In short: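 Agonist mode: compounds at 15 concentrations, in triplicate, went onto calcium dye-loaded GnRHR-HEK293 cells. Intracellular calcium was then followed as 480/540 nm fluorescence at 1 s intervals over 3 min.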

[4] = target: KiSS-1 receptor (Homo sapiens) (UniProt Q969F8); test: Human kisspeptin (KISS1R) small molecule agonists, calcium flux assay in KISS1R-HEK293 cells (AID 1920064; active means well fitted curve in the direction sought with a large enough effect in the repeat runs; an effect the other way counts as inactive or inconclusive)
In short: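 Agonist mode: intracellular calcium rise tracked at 1 s intervals over 3 min (480/540 nm) immediately after compound addition to dye-loaded KISS1R-HEK293 stable cells. Each compound tested at 15 concentrations in triplicate.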

[5] = G protein-coupled receptor (GPCR) small molecule agonists, calcium flux assay: HEK293 wild type cell line counter screen (AID 1920065)
In short: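 Calcium flux counter screen: compound added in agonist mode at 15 concentrations in triplicate to dye-loaded parental HEK293 cells. Fluorescence (480/540) read kinetically for 3 min; ATP served as positive control.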

[6] = p53 small molecule agonists, cell-based qHTS assay with human liver microsomes (AID 1963577);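 further: p53 response element beta-lactamase reporter cells with liver microsomes plus NADPH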
In short: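 With metabolic activation: human liver microsomes (0.5 mg/mL final) plus NADPH (0.5 mg/mL final) added alongside compounds to p53RE-bla cells; 16 h 37 C exposure; beta-lactamase read by LiveBLAzer fluorescence.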

[7] = p53 small molecule agonists, cell-based qHTS assay with rat liver microsomes (AID 1963578)
In short: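 Metabolic activation by rat liver microsomes and NADPH, each 0.5 mg/mL final, added right after compounds to p53RE-bla reporter cells (4,000/well, plated 5 h earlier). 16 h at 37 C, then LiveBLAzer substrate for 2 h at room temperature in the dark; fluorescence read-out.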

[8] = p53 small molecule agonists, cell-based qHTS assay with human liver microsomes: qHTS cell viability counter screen (AID 1963579); further: nearly all actives have a fitted effect of over 45% in size
In short: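 Metabolic activation used human liver microsomes and NADPH, both 0.5 mg/mL final, over 16 hours at 37 C on p53RE-bla cells (4,000/well). Cytotoxicity measured by CellTiter-Glo luminescence, 30 min at room temperature.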

[9] = p53 small molecule agonists, cell-based qHTS assay with rat liver microsomes: qHTS cell viability counter screen (AID 1963580); further: nearly all actives have a fitted effect of over 45% in size
In short: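 Cytotoxicity counter screen: intracellular ATP read by CellTiter-Glo luminescence in the p53 reporter wells. HCT-116 p53RE-bla cells were treated for 16 h at 37 C alongside rat liver microsomes and NADPH, each 0.5 mg/mL final.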

[10] = p53 small molecule agonists, cell-based qHTS assay (AID 1963582; active means well fitted activation curve with a large enough effect in the signal ratio in the repeat runs, not every such curve was filed as active; the % refers to the signal ratio)
In short: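 Read-out is beta-lactamase FRET fluorescence after 2 h at room temperature with LiveBLAzer B/G substrate. p53 response element-bla cells were treated 16 h at 37 C with compounds in DMSO, added 5 h after seeding.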

[11] = target: 5-hydroxytryptamine receptor 2A (Homo sapiens) (UniProt P28223); test: 5-hydroxytryptamine receptor 2A (HTR2A) small molecule antagonists, cell-based qHTS assay (AID 1963586); further: nearly all actives have a fitted effect of over 45% in size
In short: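 CHO cells stably expressing human HTR2A were plated for 18 h at 37 C, then loaded with calcium dye for 1 h. Compounds were preincubated 5 min at room temperature before DOI (4 nM solution) was added. Kinetic fluorescence was read for 3 min.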

[12] = target: 5-hydroxytryptamine receptor 2A (Homo sapiens) (UniProt P28223); test: 5-hydroxytryptamine receptor 2A (HTR2A) small molecule agonists, cell-based qHTS assay (AID 1963587); further: nearly all actives have a fitted effect of over 30% in size
In short: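 Kinetic calcium-flux fluorescence (2 min, 1 sec intervals) after compound addition in agonist mode. HTR2A-CHO cells were cultured 18 h, then dye-loaded 1 h at 37 C.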

[13] = target: Muscarinic acetylcholine receptor M1 (Homo sapiens) (UniProt P11229); test: Cholinergic receptor muscarinic 1 (CHRM1) small molecule antagonists, cell-based qHTS assay (AID 1963588); further: nearly all actives have a fitted effect of over 40% in size
In short: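 Compounds were tested at 15 concentrations in three independent runs. Dye-loaded CHRM1-CHO cells were exposed 5 min at room temperature before stimulation by acetylcholine added at 50nM. Intracellular calcium was read kinetically on FDSS for 3 min.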

[14] = target: Muscarinic acetylcholine receptor M1 (Homo sapiens) (UniProt P11229); test: Cholinergic receptor muscarinic 1 (CHRM1) small molecule agonists, cell-based qHTS assay (AID 1963589); further: nearly all actives have a fitted effect of over 35% in size
In short: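 Agonist-mode calcium-flux screen: compounds at 15 concentrations, three independent runs, were pin-transferred onto dye-loaded human CHRM1-CHO cells. Fluorescence was then recorded kinetically every second over minutes.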

[15] = cAMP Responsive Elements (CRE) small molecule agonists, cell-based qHTS assay (AID 1963590)
In short: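 Agonist mode: compound added to CRE-bla HEK 293T cells (2,000/well, 18 h after plating) for 3 h at 37 C/5% CO2. Reporter activity detected via FRET beta-lactamase substrate, 2 h room-temperature loading.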

[16] = cAMP Responsive Elements (CRE) small molecule antagonists, cell-based qHTS assay (AID 1963591; active means well fitted inhibition curve with a large enough effect in the signal ratio in the repeat runs, not every such curve was filed as active; the % refers to the signal ratio)
In short: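 Antagonist mode: compounds are added alongside the adenylyl cyclase activator NKH477 (0.25 uM final) to CRE-bla HEK293T cells for 3 h. LiveBLAzer FRET substrate, 2 h at room temperature, reports bla expression.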

[17] = target: Beta-2 adrenergic receptor (Homo sapiens) (UniProt P07550); test: Adrenergic beta2 receptor (ADRB2) small molecule antagonists, cell-based qHTS assay (AID 1963592); further: series mostly up to about 92 µM; nearly all actives have a fitted effect of over 50% in size
In short: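 Assay format: CHO-ADRB2 cells, 18-20hr seeding at 37C/5% CO2, then compound plus 1nM isoproterenol agonist mix for 0.5hr RT. Homogeneous time-resolved fluorescence cAMP detection after 1hr, expressed as 665/615 nm ratio.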

[18] = target: Beta-2 adrenergic receptor (Homo sapiens) (UniProt P07550); test: Adrenergic beta2 receptor (ADRB2) small molecule agonists, cell-based qHTS assay (AID 1963593);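 further: CHO cells stably overexpressing human ADRB2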
In short: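 CHO cells stably over-expressing ADRB2 were plated overnight at 37C, then dosed with compounds plus a stimulation mix containing 100uM IBMX and 25uM Ro-20-1724 for 0.5hr at room temperature. cAMP was measured by HTRF competition, 1hr.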

[19] = target: D(2) dopamine receptor (Homo sapiens) (UniProt P14416); test: Dopamine D2 receptor (DRD2) small molecule agonists, cell-based qHTS assay (AID 1963594); further: nearly all actives have a fitted effect of over 35% in size
In short: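 cAMP accumulation in DRD2-HEK293 cells measured by HTRF after 1 h detection; compounds added 10 min before NKH477 (200nM […]) forskolin-analogue stimulation, 30 min at room temperature, with Ro20-1724 present at 0.1 mM final.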

[20] = target: D(2) dopamine receptor (Homo sapiens) (UniProt P14416); test: Dopamine D2 receptor (DRD2) small molecule antagonists, cell-based qHTS assay (AID 1963595; active means well fitted inhibition curve with a large enough effect in the signal ratio in the repeat runs, with a control signal flat; the % refers to the signal ratio)
In short: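 Antagonism was scored as restored cAMP in HEK293-DRD2 cells. These cells were stimulated with 200 nM NKH477 and 12 nM quinpirole for 30 min at room temperature, in the presence of 0.1 mM Ro20-1724.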
On the % scale 0 is the no-effect control and ±100 the full control effect.

Gonadotropin-releasing hormone receptor (Homo sapiens), sequence (P30968 whole entry, looked up): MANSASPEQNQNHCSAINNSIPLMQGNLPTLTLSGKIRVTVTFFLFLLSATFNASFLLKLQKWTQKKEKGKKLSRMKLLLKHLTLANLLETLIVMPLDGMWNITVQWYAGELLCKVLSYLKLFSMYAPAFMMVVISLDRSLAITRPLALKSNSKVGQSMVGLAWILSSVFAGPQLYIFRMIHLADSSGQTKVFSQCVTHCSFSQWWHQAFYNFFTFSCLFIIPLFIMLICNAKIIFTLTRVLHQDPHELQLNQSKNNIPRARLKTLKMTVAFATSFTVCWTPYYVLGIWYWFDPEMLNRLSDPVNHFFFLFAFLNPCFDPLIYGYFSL
Muscarinic acetylcholine receptor M1 (Homo sapiens), sequence (P11229 whole entry, looked up): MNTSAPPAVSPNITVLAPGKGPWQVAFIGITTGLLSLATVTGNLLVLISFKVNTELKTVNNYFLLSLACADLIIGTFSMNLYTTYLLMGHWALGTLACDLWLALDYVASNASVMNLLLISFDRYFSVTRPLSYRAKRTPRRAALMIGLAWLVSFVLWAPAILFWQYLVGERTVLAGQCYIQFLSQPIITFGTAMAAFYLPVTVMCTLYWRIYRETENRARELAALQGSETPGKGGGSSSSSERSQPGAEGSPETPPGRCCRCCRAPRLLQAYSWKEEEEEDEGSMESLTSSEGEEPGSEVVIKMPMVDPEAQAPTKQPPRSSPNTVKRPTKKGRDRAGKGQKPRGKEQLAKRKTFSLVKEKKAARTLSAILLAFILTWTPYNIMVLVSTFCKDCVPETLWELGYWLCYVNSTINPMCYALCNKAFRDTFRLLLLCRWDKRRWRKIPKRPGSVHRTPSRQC
5-hydroxytryptamine receptor 2A (Homo sapiens), sequence (P28223 whole entry, looked up): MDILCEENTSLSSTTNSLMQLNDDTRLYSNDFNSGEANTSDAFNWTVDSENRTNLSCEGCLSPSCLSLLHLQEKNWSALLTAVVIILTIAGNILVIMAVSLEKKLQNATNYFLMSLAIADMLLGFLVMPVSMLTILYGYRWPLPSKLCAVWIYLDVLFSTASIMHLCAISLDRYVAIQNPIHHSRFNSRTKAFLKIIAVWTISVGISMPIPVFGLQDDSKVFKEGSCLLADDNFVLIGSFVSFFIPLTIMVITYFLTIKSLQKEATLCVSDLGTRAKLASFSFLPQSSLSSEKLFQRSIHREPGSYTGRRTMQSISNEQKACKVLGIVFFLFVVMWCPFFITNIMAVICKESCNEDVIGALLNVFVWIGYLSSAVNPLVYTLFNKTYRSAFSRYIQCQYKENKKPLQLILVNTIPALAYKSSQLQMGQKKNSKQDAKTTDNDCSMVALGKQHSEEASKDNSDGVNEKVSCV
Beta-2 adrenergic receptor (Homo sapiens), sequence (P07550 whole entry, looked up): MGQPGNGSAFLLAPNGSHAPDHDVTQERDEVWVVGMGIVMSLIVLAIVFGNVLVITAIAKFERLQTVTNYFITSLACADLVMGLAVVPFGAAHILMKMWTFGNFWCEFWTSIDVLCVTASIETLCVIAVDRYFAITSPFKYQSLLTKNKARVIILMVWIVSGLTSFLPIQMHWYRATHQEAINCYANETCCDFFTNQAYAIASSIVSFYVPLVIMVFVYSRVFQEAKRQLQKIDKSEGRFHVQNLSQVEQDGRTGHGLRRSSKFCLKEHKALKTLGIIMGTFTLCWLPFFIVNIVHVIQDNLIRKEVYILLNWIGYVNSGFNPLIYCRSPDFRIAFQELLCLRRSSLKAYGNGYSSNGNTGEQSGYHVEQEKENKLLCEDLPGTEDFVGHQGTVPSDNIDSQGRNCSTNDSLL
KiSS-1 receptor (Homo sapiens), sequence (Q969F8 whole entry, looked up): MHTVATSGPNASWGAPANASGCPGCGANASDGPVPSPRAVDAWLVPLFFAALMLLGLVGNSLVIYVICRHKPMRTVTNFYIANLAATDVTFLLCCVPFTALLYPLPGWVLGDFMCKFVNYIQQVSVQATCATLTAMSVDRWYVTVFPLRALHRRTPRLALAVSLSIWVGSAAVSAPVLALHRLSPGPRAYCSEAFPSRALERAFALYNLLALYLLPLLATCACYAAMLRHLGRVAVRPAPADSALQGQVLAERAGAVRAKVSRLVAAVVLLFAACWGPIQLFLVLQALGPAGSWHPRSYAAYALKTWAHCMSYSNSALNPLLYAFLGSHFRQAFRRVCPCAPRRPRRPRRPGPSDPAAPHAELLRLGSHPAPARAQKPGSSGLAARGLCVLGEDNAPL
D(2) dopamine receptor (Homo sapiens), sequence (P14416 whole entry, looked up): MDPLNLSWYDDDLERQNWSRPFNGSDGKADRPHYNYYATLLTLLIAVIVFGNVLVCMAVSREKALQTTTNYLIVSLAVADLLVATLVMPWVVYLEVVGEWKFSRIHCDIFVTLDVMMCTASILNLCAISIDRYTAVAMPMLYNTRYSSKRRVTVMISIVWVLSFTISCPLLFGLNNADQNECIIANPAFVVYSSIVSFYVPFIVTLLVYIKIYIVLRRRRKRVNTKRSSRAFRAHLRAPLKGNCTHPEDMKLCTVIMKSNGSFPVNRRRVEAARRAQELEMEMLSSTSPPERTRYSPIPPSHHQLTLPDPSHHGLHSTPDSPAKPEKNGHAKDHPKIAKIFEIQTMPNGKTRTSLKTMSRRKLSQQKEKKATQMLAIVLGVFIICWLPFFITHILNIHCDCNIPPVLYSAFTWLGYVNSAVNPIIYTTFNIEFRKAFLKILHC

CCCC(=O)OCC(COC(=O)CCC)OC(=O)CCC
inactive: Potency [1] | Potency [2] | Potency [3] | Potency [4] | Potency [5] | Potency [6] | Potency [7] | Potency [8] | Potency [9] | Potency [10] | Potency [11] | Potency [12] | Potency [13] | Potency [14] | Potency [15] | Potency [16] | Potency [17] | Potency [18] | Potency [19] | Potency [20]

C=Cc1ccccn1
inactive: Potency [1] | Potency [2] | Potency [3] | Potency [4] | Potency [5] | Potency [6] | Potency [7] | Potency [8] | Potency [9] | Potency [10] | Potency [11] | Potency [12] | Potency [13] | Potency [14] | Potency [15] | Potency [16] | Potency [17] | Potency [19] | Potency [20]

CCOC(=O)C(C)C(C)=O (configuration not stated)
inactive: Potency [1] | Potency [2] | Potency [3] | Potency [4] | Potency [5] | Potency [6] | Potency [7] | Potency [8] | Potency [9] | Potency [10] | Potency [11] | Potency [12] | Potency [13] | Potency [14] | Potency [15] | Potency [16] | Potency [17] | Potency [18] | Potency [19] | Potency [20]

O=C1NCCN1CCO
inactive: Potency [1] | Potency [2] | Potency [3] | Potency [4] | Potency [5] | Potency [6] | Potency [7] | Potency [8] | Potency [9] | Potency [10] | Potency [11] | Potency [12] | Potency [13] | Potency [14] | Potency [15] | Potency [16] | Potency [17] | Potency [18] | Potency [20]

CC(C)CC(=O)OCc1ccccc1
inactive: Potency [1] | Potency [2] | Potency [3] | Potency [4] | Potency [5] | Potency [6] | Potency [7] | Potency [8] | Potency [9] | Potency [10] | Potency [11] | Potency [12] | Potency [13] | Potency [14] | Potency [15] | Potency [16] | Potency [17] | Potency [19] | Potency [20]

O=S(=O)(O)CC(O)CCl (configuration not stated)
inactive: Potency [1] | Potency [2] | Potency [3] | Potency [4] | Potency [5] | Potency [6] | Potency [7] | Potency [8] | Potency [9] | Potency [10] | Potency [11] | Potency [12] | Potency [13] | Potency [14] | Potency [15] | Potency [16] | Potency [17] | Potency [18] | Potency [19] | Potency [20]

O=S(=O)(O)c1ccc2c(N=Nc3ccc(S(=O)(=O)O)c4ccccc34)c(O)c(S(=O)(=O)O)cc2c1
inactive: activity change, negative = cytotoxicity [1] -5.59% [at 8.39 µM] | activity, positive = activation [2] -0.366% [at 8.39 µM] | activity change [3] 18.3% [at 5.22 µM, active compounds read high] | activation [4] 0.398% [at 6.97 µM] | activation [5] 6.05% [at 5.23 µM] | activation [6] -6.7% [at 5.99 µM] | activation [7] -0.431% [at 5.99 µM] | activity change, negative = cytotoxicity [8] -6.02% [at 5.99 µM] | activity change, negative = cytotoxicity [9] -3.24% [at 5.99 µM] | activation [10] -3.84% [at 5.99 µM] | activity, negative = inhibition [11] 0.404% [at 5.62 µM] | activation [12] 12.5% [at 7.02 µM] | activity, negative = inhibition [13] -10.6% [at 5.58 µM] | activation [14] 2.33% [at 6.97 µM] | activation [15] -1.25% [at 8.39 µM] | activity change, negative = inhibition [16] -1.96% [at 8.39 µM] | activity change, negative = inhibition [17] -2.48% [at 8.39 µM] | activation [18] -0.404% [at 8.39 µM] | activation [19] -0.0629% [at 8.39 µM] | activity change, negative = inhibition [20] 0.317% [at 8.38 µM]
